Laboratory results: PubChem BioAssay AID493248 (Broad Institute, 2011)
The whole screen tested about 2,300 compounds, of which about 1,400 (61%) were called active. Inconclusive results (about 7%) are left out. The rule behind the calls is not given here. The set was probably picked from earlier hits. These entries were drawn from the full list. Measured potencies and affinities stand elsewhere.

Biological target: FAD-linked sulfhydryl oxidase ALR (Homo sapiens) (UniProt P55789)
Assay: ALR-catalysed DTT oxidation blockers – biochemical, H2O2 detection, luminescence, cherry-pick, dose response (AID 493248)
Conditions: purified ALR, H2O2 HRP-luminol luminescence; at 10 µM (top of the series)

FAD-linked sulfhydryl oxidase ALR (Homo sapiens), sequence (P55789 whole entry, looked up): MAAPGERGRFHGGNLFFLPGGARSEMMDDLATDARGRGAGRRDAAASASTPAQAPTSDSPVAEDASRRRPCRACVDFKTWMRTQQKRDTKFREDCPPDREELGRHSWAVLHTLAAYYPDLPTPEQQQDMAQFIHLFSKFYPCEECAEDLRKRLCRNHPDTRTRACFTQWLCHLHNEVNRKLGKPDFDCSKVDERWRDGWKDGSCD

| Structure (SMILES) | activity change, negative = inhibition |
| --- | --- |
| CS(=O)(=O)N1CCN=C1SCc1cccc(F)c1 | -0.153% |
| CCCS(=O)(=O)N1CCN=C1SCc1ccc(F)cc1 | -0.819% |
| S=c1[nH]nc(-c2c[nH]c3ccccc23)o1 | -89% |
| CCn1c(-c2cc(OC)c(OC)c(OC)c2)n[nH]c1=S | -1.45% |
| CCCCCCCCN1[C@@H](CC(=O)O)c2ccc(C(F)(F)F)cc2S1(=O)=O | -22.2% |
| COc1cccc2c3c(c(=O)[nH]c12)CCC(C)(C)O3 | -20.3% |
| CCn1c(SCc2nc3sc(C(=O)O)c(C)c3c(=O)[nH]2)nc2ccccc21 | -10.8% |
| Cc1ccsc1C=Nc1ccc(O)cc1 | -98% |
| Cc1cccc(Oc2ccc(N)cc2)c1 | -1.09% |
| Nc1ccc(Oc2cc(N)cc(Oc3ccccc3)c2)cc1 | 29.7% |
| CNc1nn(-c2cccc(Cl)c2)nc1N | -9.08% |
| c1ccc(-c2cnc(CN3CCN(c4ccccc4)CC3)o2)cc1 | -44.8% |
| COc1cccc(/C=N/n2c(-c3n[nH]c4c3CCC4)n[nH]c2=S)c1O | -33.1% |
| CCCC(C)NC(=O)Cc1ccc(Br)cc1 (configuration not stated) | 60.9% |
| CCCN1CCC(=O)N([C@H](CSc2ccc(OC)cc2)c2ccccc2)CC1 | 1.83% |
| O=S1(=O)N=C(Nc2ccc(O)cc2)c2ccccc21 | 176% |
| Cc1ccc(-c2c(C(=O)O)c(C(=O)O)c3n2CSC3)cc1 | -43.7% |
| S=c1[nH]nc(-c2ccco2)n1/N=C/c1ccccc1 | 0.752% |
| Cc1n[nH]c(=S)n1/N=C/c1ccccc1 | -93.3% |
| Cc1cc(C(=O)NC2CCCc3c2cnn3-c2ccc(C)c(C)c2)no1 (configuration not stated) | -8.68% |
| O=c1[nH]c(/C=C\c2ccccc2F)nc(O)c1[N+](=O)[O-] | -17.7% |

| Structure (SMILES) | activity change, negative = inhibition |
| --- | --- |
| O=C(CNS(=O)(=O)c1ccccc1)N/N=C/c1ccc(O)cc1 | -113% |
| CC1CC(C)CN(C(=O)c2ccc(-c3ccc([N+](=O)[O-])cc3)o2)C1 (configuration not stated) | -37.5% |
| Cc1nc2cccc(C(=O)Oc3ccc([N+](=O)[O-])cc3)c2o1 | -34.6% |
| O=C(NCc1cccs1)C1CCN(S(=O)(=O)c2cccc3cccnc23)CC1 | 3.4% |
| CCCCN(CCCC)c1ccc(C(=O)c2ccccc2C(=O)O)c(O)c1 | -56.2% |
| CCN(CCNC(=O)CN(C)S(=O)(=O)c1cccc2nsnc12)c1ccccc1 | -59.9% |
| Cc1ccc(N=c2oc3cc(O)ccc3cc2C(N)=O)cc1 | -84.9% |
| CC/C(=N\NC(=O)CCC(=O)NCc1ccccc1)c1ccc(O)cc1 | -98.7% |
| Cc1nn(C)c(C)c1Sc1ccccc1N | -14.3% |
| Cc1nc(N2CCN(c3ccccc3)CC2)[nH]c(=O)c1C | -42.3% |
| Nc1ccc2oc(=O)c(-c3ccccc3)cc2c1 | -86.7% |
| Cc1ccc(N2CCN(C(=O)N3CCCC3)CC2)cc1C | -10.1% |
| Cn1ccnc1SCc1cccc([N+](=O)[O-])c1 | 7.58% |
| COc1cccc(CNc2nc3ccccc3n2CCN2CCCCC2)c1OC | -11.4% |
| COc1cc(/C=C2\SC(=S)N(NC(C)=O)C2=O)ccc1OC(=O)c1ccco1 | -26.5% |
| CSc1cccc(NC(=O)c2ccco2)c1 | -98.6% |
| COc1ccc(S(=O)(=O)N2Cc3ccccc3CC2C(=O)Nc2ccc(O)cc2)cc1OC (configuration not stated) | 349% |
| Cc1cc(NC(=O)c2ccco2)sc1C | -98.7% |
| COc1ccc(SCCc2ccncc2)cc1 | -20.1% |
| O=C(C1CCC1)N1CCN(c2ccc(Cl)cc2)CC1 | -43.9% |
| CCCC(=O)N1c2ccc(-c3csc(N)n3)cc2CC1C (configuration not stated) | -16.4% |

| Structure (SMILES) | activity change, negative = inhibition |
| --- | --- |
| Cc1cc(N/N=C/c2ccco2)c2ccccc2n1 | -3.59% |
| Cc1cc(N/N=C/c2ccccc2F)c2ccccc2n1 | -22.6% |
| CC(=O)N1CCN=C1SCc1ccc(Cl)cc1 | -8.99% |
| S=c1[nH]ncn1/N=C/c1ccccc1 | -73% |
| O=C(Cn1cnc2ccccc21)N/N=C/c1ccccn1 | 0.505% |
| COc1ccc(NC(=O)Nc2ccc3nccnc3c2)cc1 | 105% |
| Cc1oc(C(=O)Nc2ccc(C(=O)O)cc2)cc1COc1ccccc1 | -25.3% |
| Cc1ccc(N(C(=O)c2ccc(Br)o2)C2C=CS(=O)(=O)C2)cc1 (configuration not stated) | -13.3% |
| CC1=C(C)CS(=O)N(S(=O)(=O)c2ccccc2)C1 (configuration not stated) | -41.8% |
| O=C(NCCN1CCN(c2ccccc2)CC1)c1cccc(Cl)c1 | -76.5% |
| O=C(Cc1c(C(=O)O)[nH]c2ccccc12)NCCN1CCN(c2cccc(Cl)c2)CC1 | -54.4% |
| CC(C)CN(CC(C)C)c1nnc(N)s1 | 16.8% |
| O=C(Nc1nc2ccc(S(=O)(=O)N3CCCCC3)cc2s1)c1ccncc1 | -6.5% |
| Cc1cccc(-c2n[nH]c(=S)n2/N=C/C=C/c2ccco2)c1 | -98% |
| COc1c(/C=N/Nc2ccc(C(=O)O)cc2)c(CCN(C)C(C)=O)cc2c1OCO2 | -95.6% |
| CC1CN(c2ccccc2)NC1=O (configuration not stated) | 23.1% |
| O=C(NCc1cccs1)c1nc2c(nnn2Cc2ccccc2Cl)c(=O)[nH]1 | -7.82% |
| Cc1n[nH]c(C)c1Sc1ccccc1N | 54.6% |
| COc1cc(OC)cc(-c2cn[nH]c2N)c1 | -60.4% |
| Cc1ccc(N=Nc2c(N)[nH]n3c(=O)cc(C)nc23)cc1 | -55.4% |
